According to the OligoGym collection:

Each sequence was assayed against PHF15 (assay: pooled miR-30 sensor sort-seq; sequence = guide strand). Settings: shRNA.
Note: reference of the scale not given here.

Row | Sequence | sensor-assay potency score (higher = more potent)
1 | TAATATAGTCCGCATTTCCAGG | -1.26
2 | TAGATGTCGCATGACTGTCAGT | -1.14
3 | ATCTCGTCCAAGTCATAGCGGC | -1.39
4 | TCTAACCCTCTCTAGGTCCTGC | 0.0914
5 | TACATCTGAGTCGCTCATCTCC | -0.519
6 | TTGTCTGGAGTCGTCCGTGAAC | -1.11
7 | TGTCGCATGACTGTCAGTGGTG | -0.605

The sequences below were run against PHF19 in the same assay as above. Settings: shRNA.

Row | Sequence | sensor-assay potency score (higher = more potent)
8 | TTTGAAGTTGTTCTTGACCTTC | -0.341
9 | TTGAATTTCATCCAGCGTGAAG | -1.1
10 | TTCTTGATCTCCTTGCCGCAGA | -0.66
11 | TTGTTCTTGACCTTCGCCAGGG | 0.174
12 | TTTTATAACTGTTCAGAGCGTT | 0.145
13 | TAAACTTTGAATTTCATCCAGC | 0.174
14 | TAGTTGGTGATAGATGACTTGA | -1.21
15 | TTTTCTTCTATAAACTCGCCTT | -0.149
16 | TAACATTGCAGCATCCGCAGGT | 0.519
17 | TGAATCTTTTTGAAGGTGCAGA | 0.0337
18 | TTTATAACTGTTCAGAGCGTTG | -1.51
19 | TTGCTTAGAGCTGCTGACCCTC | -1.03

Each sequence was assayed against PHF20 in the same assay as above. Settings: shRNA.

Row | Sequence | sensor-assay potency score (higher = more potent)
20 | TTCCTTGTCTTCCTTCTCGTTC | -0.88
21 | TTGACAGTCTGAACTACTCCAT | -0.0489
22 | TAAACTTATGGTCTAGGTCGAC | -0.7
23 | TTTTAAACAGTCCACAACTTTG | -1.74
24 | TTGAATTTACAACTGTCTCCAA | 0.401
25 | TTCTCAATGGAGTCCATCCTGT | -0.423
26 | TAAACTTCTCTCGTTTATCAGG | -1.02
27 | TTAATGGGACTTCACATCCTTT | -1.47
28 | TTAACTTTCCTTCTTTATCAGG | -0.815
29 | TTGTGTGAGGACCCACACCTGG | -1.15
30 | TGACAGTCTGAACTACTCCATC | -1.04
31 | TTTGTTACTTCCACAGTCGAAA | -0.866

These sequences were tested against PHF23 in the same assay as above. Settings: shRNA.

Row | Sequence | sensor-assay potency score (higher = more potent)
32 | TTTAACTTCCGCTTCTTGCTCT | 0.601
33 | TTAACTTCCGCTTCTTGCTCTT | 0.475
34 | TAACTTCCGCTTCTTGCTCTTC | -0.863
35 | TTGCCATCTCTTCTTCTTCTTC | -0.747
36 | TTTTATAGACAACTGTCCCATT | -0.805
37 | TAACATGTGATCAGATCCCATG | -0.921
38 | TACCATGATGTCCTCGTCCATG | -1.2
39 | TTCTTAATCTTAGCACAGGAGA | -1.04
40 | TATGCCAAAACAAAACTGCAGA | -0.479
